From PubChem BioAssay
A selection: hits, their analogues and other compounds. The true share with any hit is near 9.9%.
KB-V1 MDR tox = kills drug-selected multidrug resistant KB-V1 cells. KB-V1 MDR cells viability, CellTiter-Glo, 72 h. AID 1347076. actives 3.4% (n = 400,000). Potency, µM (series often up to 46.1 µM), hits mostly cytotoxic; further: potency means the concentration at half of the fitted maximal effect; on the % scale 0 is the no-effect control and ±100 the full control effect; nearly all actives have a fitted effect of over 60% in size
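Compound-treated KB-V1 multidrug-resistant cells, 72 h, 37 degrees C; viability by CellTiter-Glo. Fitted qHTS curves give the values.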
SW480 rereplic = DNA re-replication induction in SW480 cells; SW480 DNA re-replication, Hoechst DNA content imaging, 48 h; Potency, µM (top dose mostly 46.1 µM), for the others: at the top dose re-replication activation, hits mostly activators; actives 1.8% (n = 340,000); AID 624297; further: potency means the concentration at half of the fitted maximal effect; % of control where 0% means no effect; nearly all actives have a fitted effect of over 55% in size
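250 cells/well; 23 nL cpd via pin tool; 48 hr, 37 C, 5% CO2; Hoechst 40 min; imager read of total nuclear intensity, ex 405/em 500-530 nm.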
KB-3-1 cytotox = kills parental KB-3-1 adenocarcinoma cells. KB-3-1 viability, CellTiter-Glo ATP luminescence, 72 h. actives 1.4% (n = 400,000). AID 1347075. Potency, µM (titrated, usually from 46.1 µM), hits mostly cytotoxic; further: potency means the concentration at half of the fitted maximal effect; on the % scale 0 is the no-effect control and ±100 the full control effect; nearly all actives have a fitted effect of over 60% in size
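KB-3-1 parental drug-naive adenocarcinoma cells in DMEM/10% FBS, incubated 72 h at 37 C with pin-transferred compounds across a concentration series. Viability by CellTiter-Glo luminescence; concentration-response curves fitted after normalization.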
MCF10A rereplic = induces DNA re-replication in MCF 10a normal breast cells; Potency, µM (doses to about 46.1 µM), without a hit: at the highest dose activity, positive = re-replication, actives largely listed as activators; AID 624296; actives 2.9% (n = 350,000); MCF 10A DNA re-replication, Hoechst nuclear intensity, 48 h; further: potency means the concentration at half of the fitted maximal effect; % of control where 0% means no effect; nearly all actives have a fitted effect of over 50% in size
IL1B secr inh = blocks inflammasome-driven IL-1 beta release. THP-1 LPS/ATP IL-1B secretion, AlphaLISA, 16 h; stronger effect = lower value. actives 4.7% (n = 360,000). activity change, % at 57.5 µM; in the data active means activity change below about -50%; inconclusive means mostly about -30% to -49%; further: on the % scale 0 is the no-effect control and ±100 the full control effect
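THP-1 cells pretreated 1 hr with compounds (up to 57.5 uM final), then stimulated with LPS (250 ng/mL final) plus ATP (1.25 mM final); secreted IL-1B measured by AlphaLISA after 16 hr, decreased signal indicating inhibition.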
* = called active by the depositor; i = inactive; ? = inconclusive; · = not tested or not shown. Unless noted, the call rests on the fitted dose curve; in most records, active means well fitted curve in the direction sought with a large enough effect; inconclusive means small, poorly fitted or top-dose-only effect, or another doubt; inactive means no such curve, though single readings can be large; an effect the other way counts as inactive or inconclusive.

SMILES | KB-V1 MDR tox | SW480 rereplic | KB-3-1 cytotox | MCF10A rereplic | IL1B secr inh
CCOc1ccc(CCN2C(=O)C(=O)N([C@@H](Cc3ccccc3)CN3CCC[C@H]3CN3C(=O)C(=O)NC[C@@H]3Cc3ccccc3)C[C@@H]2Cc2ccc(O)cc2)cc1 | i | · | ? | · | -64*
CCCCCC(=O)N/N=C(\C)c1ccc(Cl)cc1 | i | -3% | i | 7% | 2
COc1ccc(-c2cc(C(=O)N3CCCC3)no2)cc1 | i | -1% | i | -5% | -27
O=S(=O)(c1ccccc1)N(CC1CO1)c1ccccc1 (stereo unspecified) | i | 1% | i | -3% | -23
Cc1ccc(-c2nc(NCc3ccco3)c3ccccc3n2)cc1 | i | -42% | i | ? | 5
CCOc1ccc(NC(=S)Nc2ccc(OC)cc2)cc1 | i | 6% | i | -4% | -27
CC(C)C(=O)C1=Cc2cccc([N+](=O)[O-])c2OC1N1CCOCC1 (stereo unspecified) | ? | 5% | i | -9% | -60*
COC(=O)c1ccc(C(=O)OC)c(NC(=S)N2CCC(C(N)=O)CC2)c1 | i | -40% | i | -3% | 38
CCOC(=O)C(C(=O)OCC)C(=O)c1cccc2ccc3ccccc3c12 | ? | · | i | · | 33
CCCCCCCCCCCCCCC(O)C[N+](C)(CCO)CCO (stereo unspecified) | i | ? | ? | ? | -100*
N=c1oc2ccccc2cc1-c1nc(-c2ccccc2)cs1 | 23µM* | 13µM* | i | 10µM* | -10
O=C(c1ccccc1)c1cccn1CC(=O)N1CCCCCC1 | i | 3% | i | -1% | -6
COc1cc(OC)c(CN2CCN(c3ccc(F)cc3)CC2)cc1Br | 16µM* | 14% | i | 3% | 2
O=C(Cn1c(-c2cccs2)cc2ccccc21)NCCCN1CCN(c2ccc(F)cc2)CC1 | i | · | i | · | ·
O=S(=O)(Nc1ccc(-c2ccc(N3CCCCCC3)nn2)cc1)c1ccc(C(F)(F)F)cc1 | ? | · | i | · | ·
CN(C)c1ccc(NC(=O)c2ccc(Cn3cc([N+](=O)[O-])cn3)cc2)cc1 | i | ? | 18µM* | ? | 4
OC[C@@H]1[C@@H](c2ccc(F)cc2)C(c2cccc(Cl)c2)=NN1c1ccccc1 | ? | 0.13µM* | ? | 0.58µM* | ?
Cc1ccc(CN2CCN(Cc3ccc(-n4cccn4)cc3)CC2CCO)cc1 (stereo unspecified) | ? | 13% | i | 110% | 0
O=S(=O)(NC1CCCCC1)c1ccc(Cl)s1 | ? | ? | i | 21µM* | 7
Cc1ccc(S(=O)(=O)N2CC(C)N(C(=O)N3CCOCC3)C2C)cc1 (stereo unspecified) | i | 3% | i | 5% | 10
Cc1[nH]c(C)c(C(=O)/C=C/c2ccc([N+](=O)[O-])cc2)c1C | i | ? | ? | 12µM* | -97*
Cc1cc(-c2ccc(S(=O)(=O)N(C)c3ccc(C)c(C)c3)s2)on1 | 7.3µM* | ? | 13µM* | 10µM* | 24
COc1ccc2c(c1)CC(N1CCN(C)CC1)c1cc(OC)ccc1S2 (stereo unspecified) | ? | ? | ? | ? | -93*
COc1ccc(NS(=O)(=O)c2ccc(C(=O)N3CCCCCC3)cc2)cc1 | i | 19% | ? | ? | -52*
CCOC(=O)Cn1c(=O)n(CC2CCCO2)c2nc(-c3ccc(OCC)cc3)nc(C(N)=O)c21 (stereo unspecified) | i | · | i | · | ·
SMILES | KB-V1 MDR tox | SW480 rereplic | KB-3-1 cytotox | MCF10A rereplic | IL1B secr inh
COc1cccc(CNC(=O)C2CCCN(S(=O)(=O)c3cnc[nH]3)C2)c1 (stereo unspecified) | i | -1% | i | 19% | -14
CCN(CC)S(=O)(=O)c1ccc(C(=O)NNC(=O)C2COc3ccccc3O2)cc1 (stereo unspecified) | i | -3% | i | -5% | 0
O=C(O)C(Cc1c[nH]c2ccccc12)N1C(=O)C2C3c4ccccc4C(c4ccccc43)[C@@H]2C1=O (stereo partly specified) | i | 5% | i | 0% | 9
Cc1cc(C)cc(NC(=O)C2CCC(CNS(=O)(=O)c3ccc4c(c3)C(C)(C)C(=O)N4C)CC2)c1 (stereo unspecified) | i | · | 18µM* | · | ·
COc1cccc(CNC(=O)Cn2c(=O)oc3cc(S(=O)(=O)N4CCCC4)ccc32)c1 | i | · | i | · | ·
CCc1nc(N2CCN(C(=O)c3ccco3)CC2)c(C#N)c2c1COC(C)(C)C2 | ? | -6% | i | ? | ?
COc1ccc(OCC(O)Cn2c(=N)n(Cc3ccccc3)c3ccccc32)cc1 (stereo unspecified) | ? | ? | ? | ? | -97*
C[n+]1ccnc2cc(Cl)ccc21 | 5.8µM* | · | 4.1µM* | · | ·
CCOC(=O)c1nc(NNC(=O)c2ccc([N+](=O)[O-])cc2)sc1C | ? | 3.7µM* | 18µM* | 25% | -7
Cc1cc(C)c2c(N)c(C(=O)Nc3ccc(F)cc3)sc2n1 | i | 17% | ? | 21µM* | -8
COc1ccc(OCC(O)CNC(=O)c2ccc(Br)cc2)cc1 (stereo unspecified) | 4.1µM* | -1% | i | 0% | -6
Nc1nc(N2CCOCC2)cc(=O)[nH]1 | i | -4% | i | 15% | -4
COc1ccc(N/C=C/C(=O)c2cc(OC)c(OC)c(OC)c2)cc1 | ? | 5.8µM* | 3.7µM* | 5.2µM* | 62
Cc1nn(C(=O)c2ccc(Cl)cc2)c(C)c1S(=O)(=O)N1CCOCC1 | i | · | i | · | ·
Cc1ccc(SCC(=O)OCC(=O)N(C)CC(=O)Nc2ccccc2Cl)cc1 | i | -2% | i | -3% | 25
COc1ccc(Br)cc1C1NC(=O)c2c(sc3c2CCN(C)C3)N1 (stereo unspecified) | i | 1% | i | 7% | 6
COC(=O)c1ccc(NC(=O)CCn2cccn2)cc1 | i | · | i | · | ·
Cc1cccc(Nc2nc(-c3ccccn3)cs2)n1 | 0.52µM* | ? | 9.2µM* | 21% | 41
CN(C)c1ccc(/C=C/c2ccc3c4ccccc4ccc3[n+]2-c2ccccc2)cc1 | 9.2µM* | 1% | 0.29µM* | ? | -111*
O=C(Cc1cccs1)Nc1ccccc1-c1nc2ccccc2[nH]1 | ? | 12µM* | ? | 13µM* | -5
